# HSF1 inhib: HSF1 inhibition | AID 2098 | 300,000 tested, 0.77% active | activity change, negative = inhibition, % at 7.5 µM (by protocol) | NIH3T3-HGL HSE-luciferase, MG132-induced, luminescence 8 h; active compounds read low;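 active means more than half of replicate wells show activity change below -50%, luminescence cut by over half; inconclusive means some wells, but at most half, below -50%; inactive means no replicate well below -50%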;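 further: luciferase reports HSF-1 transcriptional activity via heat shock element; 0% = median of DMSO wells and -100% = zero luminescence signal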
# MITF act: MITF TRPM1 promoter activation in melanoma cells; SK-MEL-5 TRPM1-promoter luciferase, 24 h; % of positive control, neutral wells = 0; activation, % at 12.5 µM; 300,000 tested, 0.75% active; AID 588334;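 active means mean activation of at least 80% with every replicate also reaching 80%; inconclusive means mean reaches 80% but some replicate falls short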;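 further: 0% = neutral control wells and 100% = parthenolide positive control wells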
# Wnt act: activators of Wnt/beta-catenin signaling | activation, % at 9.35 µM | Wnt/beta-catenin reporter cell assay, activator, plate reader | 300,000 tested, 1.2% active; in the data active means activation above about 30%, passing the limit was not always enough; inconclusive means no clear call, values can overlap the other calls;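 further: 0% = neutral control wells and 100% = positive control wells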
# HSF1 activator: increases HSF-1 driven luciferase reporter signal; NIH3T3-HGL HSF-1 luciferase reporter, MG132, 8 h; 100% = twice DMSO control signal; activation, % at 9 µM; 300,000 tested, 1.7% active; AID 504408;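 active means mean replicate activation of at least 50% with a set share of replicates each reaching 50%; inconclusive means only one of those two conditions met; inactive means mean below 50% and too few replicates reaching it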;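 further: 0% = median of the neutral control wells and 100% = twice that signal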
# esBAF inh: blocks esBAF chromatin remodeling in mouse ES cells; Bmi1-luciferase knock-in reporter, 24 h; 100% = twice the neutral-well signal; reporter increase, % at 12.5 µM; 350,000 tested, 2% active; in the data active means activation above about 40%; inconclusive means no clear call, values can overlap the other calls;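 further: 0% = median of the plate's neutral control wells and 100% = double that signal; a rise in the Bmi1 reporter signal indicates esBAF inhibition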
# Active calls of the source: *; ? = inconclusive; . = no result given. This is a sample that favours compounds with a hit; in the whole collection about 3.8% have one here.
SMILES,HSF1 inhib,MITF act,Wnt act,HSF1 activator,esBAF inh
Cc1ccc(NC(=O)c2cccc(OC(F)F)c2)c(OC(F)F)c1,-7,0,1,12,4
CN1C(=O)c2cc(NC(=O)C3CCOCC3)ccc2OC[C@H]2O[C@H](CC(=O)O)CC[C@@H]21,.,.,.,.,-3
O=C(Nc1ccc(N2CCCC2)c(Cl)c1)c1ccc2c(c1)OCCO2,12,15,.,36,.
Cn1nnc(-c2ccc(OCc3ccccc3F)cc2)n1,23,60,38*,56*,3
O=C/C(=C\Nc1ccccn1)c1nc2cc(Cl)ccc2o1,26,-3,-6,29,47*
Cc1cc(/C=C(\C#N)C(=O)Nc2ccccc2)c(C)n1-c1cccnc1,23,56,-5,58*,.
CC(C)NC(=O)Nc1ccc2c(c1)C(=O)N([C@@H](C)CO)C[C@H](C)[C@H](CN(C)Cc1ccc(C(=O)O)cc1)OCCCC[C@@H](C)O2,.,.,.,.,-4
CCCCOc1ccc(-c2cnc3ccccc3n2)cc1,-26,15,.,-37,.
Cc1ccc(Nc2nc(N)nc(CCl)n2)cc1,28,.,39*,39,.
CCc1ccccc1Nc1nc(N)nc(CSc2nnnn2C)n1,.,-2,4,.,.
O=C(c1ccc(Cl)c([N+](=O)[O-])c1)N(Cc1ccc(Cl)cc1)C1CCS(=O)(=O)C1 (configuration not stated),.,-6,47*,.,.
N#CCc1nc(CSc2nc3ccccc3o2)cs1,6,55,-3,4,102*
COc1ccc(C(=O)/C=C/c2cc(C(=O)O)cc3c2OCOC3)c(O)c1,70,-6,0,95*,59*
COc1ccc(S(=O)(=O)Nc2ccc3c(c2)CC(=O)N([C@H](C)CO)C[C@@H](C)[C@H](CN(C)S(C)(=O)=O)O3)cc1,.,.,.,.,0
CN=c1scc(-c2ccco2)n1/N=C/c1ccc(O)c(O)c1,-83*,-2,-6,-83,.
CN(C)c1ccc(/C=C2\SC(=S)N(Nc3ncc(C(F)(F)F)cc3Cl)C2=O)cc1,7,.,.,-5,11
CN(C)C(=O)c1ccc(-c2ccc3c(c2)[C@@H]2[C@@H](CCN2C(=O)C2CC2)[C@H](CO)N3C)cc1,.,.,.,.,-16
CCc1cc2c(N=Nc3c(O)[nH]c4ccccc34)ncnc2s1,-3,-13,.,-8,.
CO[C@@H]1CN(C)C(=O)c2cc(NS(=O)(=O)c3ccccc3)ccc2OC[C@H](C)NC[C@@H]1C,.,.,.,.,-1
Cc1cc(C)c(C#N)c(SCc2nc3ccccc3[nH]2)n1,43,17,.,60*,.
Clc1ccc(-n2nnc(-c3ncc[nH]3)n2)cc1Cl,13,?,5,21,62*
O=C(Nc1ccc(Cl)cc1)Nc1ccc(Br)cn1,12,94*,2,27,?
C[C@@H]1CCCCO[C@H](CN(C)S(=O)(=O)c2cn(C)cn2)[C@@H](C)CN([C@H](C)CO)C(=O)c2cc(NC(=O)Nc3ccccc3)ccc2O1,.,.,.,.,0
COC(=O)C1C(=O)C2=C(CC1C)NC(C)=C(C(=O)OCc1ccc(OC)cc1)C2c1ccc(C)o1 (configuration not stated),66,-15,1,112*,.
C[C@@H]1CCCCO[C@@H](CN(C)S(C)(=O)=O)[C@H](C)CN([C@H](C)CO)C(=O)c2cc(NC(=O)CCC(F)(F)F)ccc2O1,.,.,.,.,-20
SMILES,HSF1 inhib,MITF act,Wnt act,HSF1 activator,esBAF inh
Cn1c(CS(=O)Cc2c(Cl)cccc2Cl)nnc1SCc1ccc(Cl)cc1 (configuration not stated),26,-1,-8,61*,.
Cc1ccc(NNC(=O)c2cc(C(C)(C)C)nn2Cc2ccccc2)cc1,6,-1,3,4,-12
Cc1c(C(=O)Nc2ccc3c(c2)OCCO3)cnn1C,-61*,-6,9,-65,-40
C#CCn1c(=NC(=O)CN2C(=O)CCC2=O)sc2cccc(OC)c21,-6,8,1,-9,-1
CCOC(=O)Cn1nnnc1C(CC)N(Cc1cc2ccc(C)cc2[nH]c1=O)C1CCCC1 (configuration not stated),53,-2,.,69*,-7
c1ccc(OCc2nc(-c3cccs3)no2)cc1,29,108*,.,59*,58*
O=C(COc1ccc(Br)cc1Br)NC1CCCC1,16,40,8,39,.
CS(=O)(=O)c1ccc(C(=O)OCC(=O)Nc2cccnc2Cl)cc1[N+](=O)[O-],.,-29,.,.,2
COc1cccc(C(=O)N/N=c2\sc3ccccc3n2C)c1,44,5,.,81*,.
COC(=O)C[C@@H]1CC[C@H](NS(=O)(=O)c2ccc(OC)cc2)[C@@H](CO)O1,.,.,.,.,-3
CO[C@@H]1CN(C)C(=O)c2cc(NS(=O)(=O)c3ccccc3)ccc2OC[C@H](C)N(Cc2nccs2)C[C@H]1C,.,.,.,.,2
COc1cccc(S(=O)(=O)Nc2ccc3c(c2)C(=O)N(C)C[C@@H](OC)[C@H](C)CN(C(=O)Cc2cccnc2)[C@@H](C)CO3)c1,.,.,.,.,-1
O=C(COC(=O)c1ccc(F)c(S(=O)(=O)N2CCCCC2)c1)NCc1ccc(F)cc1,-2,8,40*,-2,-2
COc1ccccc1-c1cnc2c(c1)C(=O)N([C@H](C)CO)C[C@H](C)[C@@H](CN(C)Cc1ccncc1)O2,.,.,.,.,3
CCCC#Cc1ccc2c(c1)O[C@H](CN(C)CCC)[C@@H](C)CN([C@H](C)CO)S2(=O)=O,.,.,.,.,2
Cn1c(CCN2CCCCC2)nc2cc(NS(=O)(=O)c3ccc(Cl)cc3)ccc21,24,.,.,62*,1
COc1ccccc1NC(=O)CN(C)S(=O)(=O)c1ccc2c(c1)CCC(=O)N2,-7,.,0,1,3
CC(=O)NC(=S)Nc1ccc(-c2nc3ccc(C)cc3s2)cc1,.,46,22,.,13
CC(=O)C(Cc1ccccc1)NC(=O)CN1CCc2ccccc2C1 (configuration not stated),4,-8,0,16,.
Cc1ccc(NC(=O)Nc2cnc3ccccc3c2)cc1,7,?,39*,10,4
CCOc1ccc(S(=O)(=O)c2c(C(=O)c3ccccc3)cnc3cc4c(cc23)OCCO4)cc1,32,-4,-7,68*,.
CC(=O)NC12CC3CC(C1)CC(C(=O)Nc1nc4ccc(F)cc4s1)(C3)C2,-5,5,6,-5,45*
O=C(O)c1ccc(-c2ccc(-c3ccccc3)cc2)s1,-51*,-81,.,-51,-33
Cc1ccccc1N=C(NOCc1ccc(Cl)cc1Cl)c1nonc1N,16,12,0,5,.
CCOC(=O)c1cnc(SCc2cccc(C)c2)nc1N,6,61,40*,31,.
Cc1ccc(NC(=S)Nc2ccccn2)cc1C,25,.,-3,40,.
COC(=O)CCN(C(=O)c1ccc(Cl)c([N+](=O)[O-])c1)c1ccccn1,-4,-20,33*,-7,.

# Compound activity: PubChem BioAssay, Broad Institute
